We go through 18 molecules from PubChem BioAssay (NCATS).

The conditions of test [1]: Ebola virus entry assay, green fluorescence channel.
For test [2] the following is noted: Ebola virus entry assay, blue channel fluorescence.
The conditions of test [3]: Ebola virus entry assay, ratio channel.
The conditions of test [4]: Ebola virus entry assay, reporter ratio channel; Channel type: primary.
Test [5] in a line: qHTS assay for measurement of the activity of small molecule inhibitors on Zika virus induced Caspase-3 activity in human iPSC derived neural progenitor cells (hNPCs) (AID 1224857; active means well fitted inhibition curve with a large enough effect; further: % of control where 0% means no effect; nearly all actives have a fitted effect of over 65% in size). As to conditions: hNPCs ZIKV-induced caspase-3/7, Caspase-Glo luminescence, 6 h; series mostly up to 45.7 µM. In short, it runs like this:
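Caspase-3/7 induction by a 6-hour ZIKV infection was quantified with a luminescent Caspase-Glo 3/7 reagent incubated 30 minutes at room temperature. Compounds were preincubated with hNPCs for 1 hour; inhibition was calculated against uninfected and infected control wells.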
On the technique in general: Quantitative high-throughput screening tests each substance at several concentrations.

Test [6] can be described thus: qHTS assay for measurement of the activity of small molecule inhibitors on Zika virus induced Caspase-3 activity in human astrocytoma cells (AID 1224859; active means well fitted inhibition curve with a large enough effect;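 further: plate controls were ZIKV-infected untreated cells for no effect and uninfected cells for full effect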). Particulars: SNB-19 ZIKV-induced caspase-3/7, luminescence, 6 h; series mostly up to 45.7 µM. In short, it runs like this: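 In SNB-19 cells plated at 250 cells/well and grown 16-20 h, compounds were applied 1 h before ZIKV (2 FFU/cell). Six hours later caspase-3/7 luminescence was recorded.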

For test [7] the following is noted: Ebola virus entry assay, green channel fluorescence.
The conditions of test [8]: Ebola virus entry assay, blue channel (ratio component).
Test [9] can be described thus: qHTS profiling of the MIPE4 collection as inhibitors of Plasmodium falciparum (3D7) proliferation (AID 743344).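 Further: scaled between DMSO vehicle wells and 0.29 µM artemisinin as full inhibition.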 Particulars: P. falciparum 3D7 in erythrocytes, SYBR Green DNA fluorescence, 72 h; at 28.5 µM (top of the series). Summed up: (§1)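 Parasite DNA was quantified by SYBR Green I fluorescence (ex 485, em 535 nm) after overnight lysis in saponin/Triton buffer at room temperature. Cultures at 0.3% parasitemia and 2.5% hematocrit were first exposed to compound for 72 h at 37 C; signals were normalised to artemisinin (0.29 uM) and vehicle wells.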

The nature of test [10]: qHTS profiling of the MIPE4 collection as inhibitors of Plasmodium falciparum (DD2) proliferation (AID 743345). Particulars: P. falciparum Dd2 in erythrocytes, SYBR Green DNA, 72 h; at 28.5 µM (top of the series). Summed up: as §1
Test [11] in a line: qHTS profiling of the MIPE4 collection as inhibitors of Plasmodium falciparum (DD2) proliferation (Rep 2) (AID 743346). Particulars: P. falciparum Dd2 in erythrocytes, SYBR Green DNA, 72 h; at 28.5 µM (top of the series). Summed up:
as §1

Test [12] in a line: qHTS profiling of the MIPE4 collection as inhibitors of Plasmodium falciparum (HB3) proliferation (AID 743347).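 Further: plate controls were DMSO vehicle wells for no effect and artemisinin wells for full effect.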 As to conditions: P. falciparum HB3 in erythrocytes, SYBR Green DNA, 72 h; at 28.5 µM (top of the series). Summed up:
as §1

Results filed as inconclusive are left out. For some of these results: Results with a measured potency or affinity are listed apart. Active and inactive are the calls of the source. Unless noted, how the calls were made is not given here.
Wherever efficacy is given: 0% is about no effect.

Take `Cc1nnc2n1-c1sc(CCc3ccc(CC(C)C)cc3)cc1C(c1ccccc1Cl)=NC2C` (configuration not stated): in test [1], the efficacy was 144% (inactive). For the same molecule, the figures for the half-maximal activity concentration (AC50) in test [2], in test [3] and in [4] were 39.8 µM (active), 31.6 µM (active) and 31.6 µM (active), respectively. In addition, the Potency entry in [5] is “inactive”. Further, the molecule was called inactive in test [6].
With `CCc1ccc(C2CCNCC2)cc1`, the efficacy in [1] was 65.4% (inactive). The AC50 is 25.1 µM (active) in test [2] and 31.6 µM (active) in [4]. Besides, the outcome in [3] and in test [6] was inactive. In addition, the Potency entry in test [5] is “inactive”.
Consider `CCC(=O)OC1(c2ccccc2)CCN(C)CC1`, for which the efficacy in [1] is 69.7% (inactive). For the same molecule, the half-maximal activity concentration (AC50) in test [2] and in test [4] was 31.6 µM (active) throughout. The result in [3] and in [6] was inactive. For the same molecule, in test [5], the Potency entry was “inactive”.
On to `CC(=O)OC1(c2ccccc2)CCN(CCc2ccccc2)CC1`, for which the efficacy in test [1] was 56.2% (inactive). Further, the half-maximal activity concentration (AC50) in [2], in test [3] and in test [4] was 31.6 µM (active) in each case. In addition, the Potency entry in test [5] is “inactive”. Moreover, the call in test [6] was inactive.
Regarding `CC(CC(C#N)(c1ccccc1)c1ccccc1)N(C)C` (configuration not stated), the efficacy in [1] is 77.3% (inactive). The concentration at half-maximal activity (AC50) in test [2] was 15.8 µM (active); in [3], 14.1 µM (active); in [4] it was 14.1 µM (active). Also, the outcome in [6] was inactive.
With `CN1[C@@H]2CC[C@H]1CC(OC(=O)c1cc(Cl)cc(Cl)c1)C2` (some centres not stated), the efficacy in test [1] is 82.4% (inactive). In addition, the AC50 in test [2] is 25.1 µM (active); in test [3], 28.2 µM (active); in [4] it was 28.2 µM (active). Moreover, the Potency entry in test [5] was “inactive”. Also, the molecule was called inactive in [6].
`C[N+]1(CCC(C(N)=O)(c2ccccc2)c2ccccc2)CCCCC1`: in test [1], the efficacy is 21.3% (inactive). Further, the molecule was called inactive in [2], in [7], in [4], in test [8] and in test [6].
Consider `NC(=O)CN1CCCC1=O`, for which the efficacy in test [1] was 23.9% (inactive). In addition, the molecule was classed as inactive in [2], in test [7], in [4], in test [8] and in test [6]. Besides, the Potency entry in test [5] is “inactive”.
In the case of `CCCC[N+]1(C)[C@@H]2CC(OC(=O)[C@H](CO)c3ccccc3)C[C@H]1[C@@H]1O[C@@H]12` (some centres not stated), the efficacy in test [1] is -24.1% (inactive). Besides, the molecule was called inactive in test [2], in [7], in test [4], in test [8] and in [6]. Moreover, the Potency entry in [5] was “inactive”.
As for `CCC(=O)O[C@H]1CC[C@H]2[C@@H]3CCC4=CC(=O)CC[C@]4(C)[C@H]3CC[C@]12C`, in [1], the efficacy was -42.2% (inactive). Moreover, the result in test [2], in test [7], in [4] and in test [6] was inactive. Besides, in [5], the Potency result is “inactive”.
On to `CCOC(=O)NC(O)C(Cl)(Cl)Cl` (configuration not stated), for which the efficacy in test [1] was 20.9% (inactive). Besides, the result in test [2], in test [7], in [4], in test [8] and in test [6] was inactive.
As for `C[N+]1(C)[C@@H]2CC[C@H]1CC(OC(=O)C(CO)c1ccccc1)C2` (some centres not stated), the efficacy in test [1] is 19.1% (inactive). Further, the molecule was called inactive in [2], in test [7], in [4], in test [8] and in test [6]. Besides, the Potency entry in test [5] was “inactive”.
Turning to `C=CCc1cc(OC)c(O)c(C(=O)NCCO)c1`, in [9], the parasite growth, % of DMSO control was found to be 114%. This molecule also returned a parasite growth remaining, % of DMSO control (lower = more inhibition) in test [10] of 40.8%. Besides, the parasite growth, % of control (lower = inhibition) in test [11] was 125%. Further, in test [12], the growth, % of control is 100%. In test [1], the efficacy is -21.5% (inactive). For the same molecule, the AC50 in [2] is 12.6 µM (active); in test [3], 22.4 µM (active); in test [4], 22.4 µM (active).
`O=C1CN2CCOC2(c2ccccc2Cl)c2cc(Cl)ccc2N1` (configuration not stated): the efficacy in test [1] is 46.2% (inactive). The call in test [2], in test [3], in [4] and in test [6] was inactive.
In the case of `CCN(CC)C(C)C(=O)c1ccccc1` (configuration not stated), the efficacy in test [1] is 12% (inactive). The call in test [2], in test [7], in test [4], in test [8] and in test [6] was inactive. Further, in test [5], the Potency result was “inactive”.
In the case of `C[C@H](N)[C@H](O)c1ccc(O)c(O)c1`, the efficacy in test [1] was 56.6% (inactive). Further, the figures for the AC50 in test [2], in test [3] and in test [4] were 5.62 µM (active), 4.47 µM (active) and 4.47 µM (active), respectively. For the same molecule, the molecule was classed as inactive in test [6].
For `C[C@@H]1CN(C2CCC(C#N)(c3ccc(F)cc3)CC2)CC[C@]1(C(=O)O)c1ccccc1` (some centres not stated), the efficacy in test [1] was 31.9% (inactive). Further, the outcome in [2], in test [7], in test [4], in test [8] and in [6] was inactive.
For `CC(C)C(Br)C(=O)NC(N)=O` (configuration not stated), the efficacy in test [1] was -26.9% (inactive). In addition, the result in [2], in [7], in test [4], in test [8] and in test [6] was inactive. Also, in test [5], the Potency result is “inactive”.

For orientation: AC50 means the concentration giving half of the maximal activity seen.
